Reference: PubChem BioAssay AID651658 (Broad Institute, 2012)
Hit rate of the full screen: of about 340,000 compounds, about 5,100 (1.5%) were called active.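 How the source made its calls: active means mean Tm shift, scaled 0 neutral to 100 positive control, at about 1.3% or above, every replicate too (limit read from the data); inconclusive means no clear call, values can overlap the other calls; inactive means the rest.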 Only a selection was taken, and actives are over-represented in it overall.

Biological target: Fibroblast growth factor 22 (Homo sapiens) (UniProt Q9HCT0)
Sequence (Q9HCT0 whole entry, looked up): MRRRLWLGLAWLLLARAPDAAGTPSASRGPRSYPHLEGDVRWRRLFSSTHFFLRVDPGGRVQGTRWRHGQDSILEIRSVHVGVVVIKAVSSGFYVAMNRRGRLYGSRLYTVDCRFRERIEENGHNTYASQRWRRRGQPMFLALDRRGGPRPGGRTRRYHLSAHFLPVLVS
Assay: FGF22 ligand-induced thermal stabilization – biophysical, thermal shift, single point, FGF22 synaptogenesis inhibitor project, primary screen (AID 651658)
Details: recombinant FGF22 thermal shift, SYPRO orange fluorescence; at 9.99 µM; active compounds read high; percent of sucrose octasulfate shift, DMSO zero

SMILES	activity (Tm shift, normalised)
C[C@@H]1CN([C@H](C)CO)C(=O)c2cc(N(C)C)ccc2O[C@@H](C)CCCCO[C@@H]1CN(C)C(=O)CCCN(C)C	-0.859% (inactive)
O=C(NCCc1ccc(F)cc1)c1n[nH]c2ccccc12	43.3% (active)
C[C@@H]1CN([C@H](C)CO)C(=O)Cc2cc(NC(=O)Cn3cnnn3)ccc2O[C@H]1CN(C)Cc1ccc(C(F)(F)F)cc1	1.38% (active)
COc1ccc2c3c([nH]c2c1)[C@H](CO)N(C(=O)C1CCOCC1)CC31CN(S(C)(=O)=O)C1	-0.085% (inactive)
O=C(C[C@@H]1CC[C@@H](NC(=O)c2ccc3c(c2)OCO3)[C@H](CO)O1)NCc1ccc(Cl)cc1	-0.267% (inactive)
CCc1nc2ccccc2c(C(=O)OC2CCCCC2=O)c1C (stereo unspecified)	0.135% (inactive)
OC[C@@H]1[C@H](c2ccc(Br)cc2)[C@@H]2CN(Cc3ccccn3)CCCCN12	0.488% (inactive)
O=C(Nc1cccc(F)c1)N[C@@H]1CC[C@@H](CCn2cc(Cc3ccccc3)nn2)O[C@@H]1CO	0.097% (inactive)
CC=Cc1ccc2n(c1=O)C[C@H]1[C@H](CO)[C@@H](C(=O)NCc3ccncc3)N(Cc3cncnc3)[C@@H]21 (mixture of isomers)	-0.145% (inactive)
CO[C@H]1CN(C)C(=O)c2ccc(NC(=O)c3ccno3)cc2OC[C@@H](C)N(S(C)(=O)=O)C[C@H]1C	0.142% (inactive)
C/C=C/c1cnc2c(c1)C(=O)N([C@H](C)CO)C[C@H](C)[C@@H](CN(C)CC1CCOCC1)O2	-0.049% (inactive)
Cc1ccc(C(=O)C[n+]2cc(-c3ccccc3)n3c2CCCCC3)cc1	44.4% (active)
Cc1cc(C)n(-c2ccc(C(=O)O)cc2[N+](=O)[O-])n1	43.1% (active)
O=C(Cc1ccncc1)N[C@H]1CC[C@H](CCn2cc(-c3ccccc3F)nn2)O[C@@H]1CO	0.035% (inactive)
COc1ccc(-c2cc(=O)oc3cc(OCC(=O)N[C@@H](Cc4c[nH]c5ccccc45)C(=O)O)ccc23)cc1	2.9% (active)
COc1cccc(CN2CCNC(=O)C2CC(=O)N(C)CCc2ccccn2)c1 (stereo unspecified)	43% (active)
COc1ccc(S(=O)(=O)N[C@@H]2CC[C@@H](CC(=O)N3CCC(Cc4ccccc4)CC3)O[C@@H]2CO)cc1	0.502% (inactive)
Cc1cccc(S(=O)(=O)N2C[C@@H](O)COC[C@H]3O[C@H](CC(=O)N4CCN(C)CC4)CC[C@@H]32)c1	-0.222% (inactive)
CC(C)(C)C(=O)NCCCNc1ccc([N+](=O)[O-])cc1	43.5% (active)
O=S(=O)(c1ccccc1)N(Cc1cccc(F)c1)c1ccccc1	-0.239% (inactive)
O=C(C[C@H]1C[C@H]2c3cc(NC(=O)Nc4ccc(C(F)(F)F)cc4)ccc3O[C@H]2[C@@H](CO)O1)NCCc1ccccc1	0.15% (inactive)
CCN(CC)N=Nc1cccc(NC(C)=O)c1	0.992% (inactive)
COCC(=O)N1CC(=O)N2[C@H](CO)[C@@H](c3ccc(-c4ccccc4F)cc3)[C@H]2C1	-0.341% (inactive)
O=C(CSCc1ccccc1)Nc1ccccc1	-0.128% (inactive)
Cc1c(CCO)sc[n+]1CC(=O)OC12CC3CC(CC(C3)C1)C2	1.45% (active)
COc1ccc(NC(=O)N(C)C[C@H]2OCCCC[C@H](C)Oc3ccc(NC(=O)c4ccncc4)cc3C(=O)N([C@H](C)CO)C[C@@H]2C)cc1	-0.473% (inactive)

SMILES	activity (Tm shift, normalised)
CCC(=O)N1[C@@H](CO)[C@@H]2c3ccccc3N(C(=O)c3cnccn3)C[C@@H]21	-0.28% (inactive)
COc1ccc(Cc2nc3ccc(C(=O)N4CCC(N(C)C)C4)cc3o2)cc1 (stereo unspecified)	-0.031% (inactive)
COc1ccc2c3c(n(C)c2c1)[C@H](CO)N(CC1CC1)CC31CCN(C(=O)c2ccccc2)CC1	-0.078% (inactive)
COc1ccc(CN(C)C[C@H]2OCCCC[C@@H](C)Oc3ccc(NS(=O)(=O)c4ccccc4)cc3C(=O)N([C@@H](C)CO)C[C@@H]2C)cc1	0.068% (inactive)
C[C@H](CO)N1C[C@H](C)[C@@H](CN(C)C(=O)Nc2ccc3c(c2)OCO3)Oc2ccc(NS(=O)(=O)c3ccc(Cl)cc3)cc2C1=O	0.554% (inactive)
COc1ccc(NC(=O)Nc2ccc3c(c2)[C@@H]2C[C@@H](CC(=O)NCc4ccncc4)O[C@@H](CO)[C@@H]2O3)cc1	-0.189% (inactive)
COc1ccc(-c2ccc3c(c2)[C@H]2[C@H](CCN2C(=O)C2CCOCC2)[C@H](CO)N3C)cc1	-0.244% (inactive)
C/C=C/c1cnc2c(c1)C(=O)N([C@@H](C)CO)C[C@@H](C)[C@@H](CN(C)S(=O)(=O)c1ccccc1F)O2	0.721% (inactive)
CN(CCc1cn[nH]c1)C(=O)CC1C(=O)NCCN1Cc1cccc(Oc2ccccc2)c1 (stereo unspecified)	0.231% (inactive)
Cc1cccc(CN2CCN(C3CN(Cc4cn(Cc5cc(C)cc(C)c5)nn4)S(=O)(=O)C3)CC2)c1 (stereo unspecified)	-0.326% (inactive)
COc1cc(OC)cc(-c2nc(=S)n3ccsc3n2)c1	43.5% (active)
COc1ccc2c3c(n(C)c2c1)[C@@H](CO)N(C(=O)NC1CCCC1)CC31CCN(C(C)=O)CC1	-0.236% (inactive)
COc1ccc(OC)c(NC(=O)CSc2nc(-c3ccccc3)cc(=O)[nH]2)c1	-0.146% (inactive)
O=C(Cc1ccncc1)NCC[C@H]1CC[C@H](NC(=O)Nc2cccc(F)c2)[C@H](CO)O1	-0.333% (inactive)
C[C@@H]1CN([C@@H](C)CO)S(=O)(=O)c2ccc(C#CC3(O)CCCC3)cc2O[C@H]1CN(C)C(=O)c1ccncc1	-0.043% (inactive)
Cc1cc(C)c(-c2c(O)c3ccccc3n(C)c2=O)c(C)c1	-0.131% (inactive)
C[C@H](CO)N1C[C@H](C)[C@H](CN(C)Cc2ccc(C(=O)O)cc2)OCc2cn(nn2)CCCC1=O	-0.002% (inactive)
COc1cccc(S(=O)(=O)N[C@@H]2CC[C@@H](CCNC(=O)Cc3ccncc3)O[C@H]2CO)c1	0.19% (inactive)
Cn1c(SCC(=O)Nc2nccs2)nnc1-c1cccnc1	-0.089% (inactive)
CSc1ccc(/C=N\NC(=O)CC(=O)NC(C)C)cc1	43.1% (active)
O=C(C[C@H]1C[C@@H]2c3cc(NC(=O)C4CCC4)ccc3O[C@@H]2[C@H](CO)O1)NCCN1CCCCC1	0.001% (inactive)
CCn1c(SCC(=O)N(C)C2CCS(=O)(=O)C2)nnc1-c1cccs1 (stereo unspecified)	43.9% (active)
Cc1cc(N)n(-c2ccc(S(=O)(=O)N3CCCC3)cc2[N+](=O)[O-])n1	-0.196% (inactive)
COc1ccc(S(=O)(=O)N(C)C[C@@H]2Oc3ccc(NC(=O)CCN4CCOCC4)cc3CC(=O)N([C@@H](C)CO)C[C@@H]2C)cc1	-0.109% (inactive)
O=C1C[C@@](C(=O)NCC(F)(F)F)(c2ccc([N+](=O)[O-])cc2)[C@@H](c2ccc(CO)cc2I)N1C1CCCCC1	0.18% (inactive)
COc1ccc(-c2ccccc2[C@H]2[C@@H](CO)N(C(=O)C3CCC3)[C@H]2C#N)cc1	-0.131% (inactive)

SMILES	activity (Tm shift, normalised)
COc1ccc2c3c(n(C)c2c1)[C@@H](CO)N(Cc1ccncc1)CC31CN(C(=O)C2CCC2)C1	-0.256% (inactive)
Clc1ccc(C[n+]2cc(-c3ccccc3)n3c2CCC3)cc1	-0.249% (inactive)
N#CCC(=O)NC1CCC(CC2CCC(NC(=O)CC#N)CC2)CC1 (stereo unspecified)	-0.185% (inactive)
COc1cc(C(=O)NCc2ccncc2)cc(Br)c1OCc1ccccc1	-0.2% (inactive)
CCCNC(=O)C[C@@H]1CC[C@@H]2[C@H](COc3ccc(NC(=O)c4cc(F)cc(F)c4)cc3C(=O)N2C)O1	0.224% (inactive)
CC(=O)NC[C@H]1[C@H](c2ccccc2)[C@@H](CO)N1C(=O)Cc1cccnc1	-0.409% (inactive)
CC(=O)Nc1ccc(-c2csc(NC(=O)Nc3ccccc3)n2)cc1	44.8% (active)
CO[C@H]1CN(C)C(=O)c2cc(NC(=O)C3CCC3)ccc2OC[C@H](C)N(Cc2nccs2)C[C@H]1C	-0.288% (inactive)
COc1cccc(NC(=O)N2C[C@@H](O)COC[C@@H]3O[C@@H](CC(=O)NC4CCC4)CC[C@H]32)c1	-0.083% (inactive)
COC(=O)c1cc(C(=O)N(Cc2ccccc2)c2ccccn2)cc([N+](=O)[O-])c1	0.167% (inactive)
C[C@@H]1CCCCO[C@@H](CN(C)Cc2ccncc2)[C@@H](C)CN([C@@H](C)CO)C(=O)c2cc(NC(=O)Nc3ccc(F)cc3)ccc2O1	-0.232% (inactive)
O=C(NC(=S)N1CCc2ccccc21)c1ccco1	0.306% (inactive)
O=C(C[C@H]1C[C@H]2c3cc(NC(=O)Nc4ccccc4F)ccc3O[C@H]2[C@H](CO)O1)NCc1ccccn1	0.07% (inactive)
CC(=O)N1c2ccc(S(=O)(=O)N3CCC(C(=O)NC4CCCCC4C)CC3)cc2CC1C (stereo unspecified)	0.24% (inactive)
CN(C)C(=O)C[C@@H]1CC[C@H]2[C@@H](COC[C@H](O)CN2C(=O)c2ccncc2)O1	-0.192% (inactive)
COC(=O)c1c(C)[nH]c(C)c1-c1ccc([N+](=O)[O-])cc1	0.028% (inactive)
C[C@@H]1CN([C@H](C)CO)C(=O)Cc2cc(NS(=O)(=O)c3cccs3)ccc2O[C@@H]1CN(C)C(=O)Nc1ccc(F)cc1	0.051% (inactive)
COc1ccc(C2=NN(C(=O)c3ccccc3C(=O)O)C(c3ccccc3O)C2)cc1 (stereo unspecified)	-0.24% (inactive)
CS(=O)(=O)c1ccc2nc(NC(=O)c3ccc(Cl)nc3)sc2c1	1.36% (active)
Cc1ccc(C(C[N+](=O)[O-])c2c(C)cc3ccccn23)cc1 (stereo unspecified)	43.8% (active)
COc1cc2nc(CN(C)Cc3ccc(F)cc3)[nH]c(=O)c2cc1OC	-0.106% (inactive)
COc1cccc(-c2ccc([C@@H]3[C@@H](C#N)N(C(=O)c4ccccn4)[C@H]3CO)cc2)c1	-0.024% (inactive)
O=C1C=CCCN1C(=O)/C=C/c1ccc(F)cc1	1.39% (active)
CO[C@@H]1CN(C)C(=O)c2cc(NS(C)(=O)=O)ccc2OC[C@@H](C)N(C(=O)C2CCC2)C[C@@H]1C	-0.13% (inactive)
